Results reported in article PMC7862700, “An all-to-all approach to the identification of sequence-specific readers for epigenetic DNA modifications on cytosine”.

Tests used:
Test in all cases: DAPPL (digital affinity profiling via proximity ligation, sequencing); 10 mM Tris-HCl pH 7.5, 50 mM NaCl, 1 mM DTT, 4% glycerol, room temperature, 30 min; GST-TFs on glutathione beads, 16-mer random dsDNA library, 0.1% formaldehyde crosslink after washing; high values mean tight binding
FLI1 = target: T1, FLI1 (Homo sapiens, UniProt Q01543 1-452); conditions: protein: recombinant; tags: N-terminal GST; dsDNA, one strand shown
T1 sequence: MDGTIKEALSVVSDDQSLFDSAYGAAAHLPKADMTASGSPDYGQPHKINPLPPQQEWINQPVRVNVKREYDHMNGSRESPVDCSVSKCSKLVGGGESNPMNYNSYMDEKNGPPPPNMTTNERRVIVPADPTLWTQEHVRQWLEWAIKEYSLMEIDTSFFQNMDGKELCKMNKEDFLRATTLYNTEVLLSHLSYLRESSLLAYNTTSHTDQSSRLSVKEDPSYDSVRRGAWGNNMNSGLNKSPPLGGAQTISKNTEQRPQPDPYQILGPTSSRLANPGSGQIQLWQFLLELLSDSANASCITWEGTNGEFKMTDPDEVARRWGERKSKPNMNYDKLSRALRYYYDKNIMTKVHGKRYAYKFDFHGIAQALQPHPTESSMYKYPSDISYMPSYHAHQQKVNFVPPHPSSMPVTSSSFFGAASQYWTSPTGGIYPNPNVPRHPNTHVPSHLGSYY
In short: (§1)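 Pools of DNA-barcoded human transcription factors, expressed in yeast as GST fusions on glutathione beads and combined with a tag-only sample, were incubated with 200 nmole of a 16-mer random double-stranded DNA library. Incubation took 30 min at room temperature in Tris/NaCl/DTT/glycerol buffer and was followed by washing, 0.1% formaldehyde crosslinking, proximity ligation (BsaI/T4 ligase, 1 h, 37 °C), PCR amplification and sequencing on an Illumina NextSeq500. Binding signal is the ratio of a hexamer's read frequency for a factor to its frequency for the tag-only sample.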

ELK1 = target: T2, ELK1 (Homo sapiens, UniProt P19419 1-428); conditions: protein: recombinant; tags: N-terminal GST; dsDNA, one strand shown
T2 sequence: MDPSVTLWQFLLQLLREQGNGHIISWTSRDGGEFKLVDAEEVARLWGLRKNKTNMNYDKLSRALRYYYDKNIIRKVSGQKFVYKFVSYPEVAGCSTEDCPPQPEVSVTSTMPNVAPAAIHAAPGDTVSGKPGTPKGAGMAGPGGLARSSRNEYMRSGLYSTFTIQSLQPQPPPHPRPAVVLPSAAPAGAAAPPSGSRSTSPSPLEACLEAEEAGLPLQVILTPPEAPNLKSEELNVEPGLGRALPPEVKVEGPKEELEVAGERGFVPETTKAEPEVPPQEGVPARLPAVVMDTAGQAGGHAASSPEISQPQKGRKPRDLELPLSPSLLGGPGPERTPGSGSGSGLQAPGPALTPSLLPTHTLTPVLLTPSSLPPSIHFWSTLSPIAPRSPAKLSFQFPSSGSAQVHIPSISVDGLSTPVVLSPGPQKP
In short: as §1

GABPA = target: T3, GABPA (Homo sapiens, UniProt Q06546 1-454); conditions: protein: recombinant; tags: N-terminal GST; dsDNA, one strand shown
T3 sequence: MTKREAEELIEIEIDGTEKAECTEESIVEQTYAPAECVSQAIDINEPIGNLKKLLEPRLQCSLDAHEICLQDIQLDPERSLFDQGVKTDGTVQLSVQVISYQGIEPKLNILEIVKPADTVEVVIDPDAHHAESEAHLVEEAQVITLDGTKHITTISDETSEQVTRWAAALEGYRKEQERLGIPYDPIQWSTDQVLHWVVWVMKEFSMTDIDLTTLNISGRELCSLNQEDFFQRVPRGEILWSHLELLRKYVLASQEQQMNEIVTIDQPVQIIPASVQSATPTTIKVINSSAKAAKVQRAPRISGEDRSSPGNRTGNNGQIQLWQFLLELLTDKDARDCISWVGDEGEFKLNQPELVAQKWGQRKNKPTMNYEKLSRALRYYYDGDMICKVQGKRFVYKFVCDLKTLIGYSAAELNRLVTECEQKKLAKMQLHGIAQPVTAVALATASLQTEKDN
In short: as §1

ERG = target: T4, ERG (Homo sapiens, UniProt P11308 1-479); conditions: protein: recombinant; tags: N-terminal GST; dsDNA, one strand shown
T4 sequence: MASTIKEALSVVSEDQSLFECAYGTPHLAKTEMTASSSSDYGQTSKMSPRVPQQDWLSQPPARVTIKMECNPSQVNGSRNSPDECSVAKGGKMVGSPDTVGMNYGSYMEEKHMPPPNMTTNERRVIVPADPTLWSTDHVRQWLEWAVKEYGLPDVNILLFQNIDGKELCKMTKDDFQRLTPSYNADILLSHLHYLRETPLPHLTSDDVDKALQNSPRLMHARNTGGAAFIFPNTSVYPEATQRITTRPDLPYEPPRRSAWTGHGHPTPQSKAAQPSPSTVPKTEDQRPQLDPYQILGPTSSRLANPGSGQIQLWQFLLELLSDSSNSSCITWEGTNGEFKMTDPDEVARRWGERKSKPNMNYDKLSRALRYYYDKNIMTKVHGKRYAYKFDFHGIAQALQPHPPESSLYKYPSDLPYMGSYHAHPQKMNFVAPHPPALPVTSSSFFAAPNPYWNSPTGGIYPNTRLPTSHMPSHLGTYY
In short: as §1

EHF = target: T5, EHF (Homo sapiens, UniProt Q9NZC4 1-300); conditions: protein: recombinant; tags: N-terminal GST; dsDNA, one strand shown
T5 sequence: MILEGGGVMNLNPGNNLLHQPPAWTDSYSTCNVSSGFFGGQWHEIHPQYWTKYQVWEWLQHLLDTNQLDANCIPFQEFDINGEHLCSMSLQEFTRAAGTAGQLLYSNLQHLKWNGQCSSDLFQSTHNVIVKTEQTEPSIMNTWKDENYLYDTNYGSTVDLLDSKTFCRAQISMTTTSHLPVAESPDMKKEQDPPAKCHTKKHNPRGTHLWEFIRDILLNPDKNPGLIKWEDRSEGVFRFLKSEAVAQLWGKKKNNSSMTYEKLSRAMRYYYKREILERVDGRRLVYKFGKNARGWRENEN
In short: as §1

SPI1 = SPI1 (Homo sapiens, UniProt P17947 1-270); conditions: protein: recombinant; tags: N-terminal GST; dsDNA, one strand shown
In short: as §1

SPIB = SPIB (Homo sapiens, UniProt Q01892 1-262); conditions: protein: recombinant; tags: N-terminal GST; dsDNA, one strand shown
In short: as §1

ELK3 = target: T6, ELK3 (Homo sapiens, UniProt P41970 1-407); conditions: protein: recombinant; tags: N-terminal GST; dsDNA, one strand shown
T6 sequence: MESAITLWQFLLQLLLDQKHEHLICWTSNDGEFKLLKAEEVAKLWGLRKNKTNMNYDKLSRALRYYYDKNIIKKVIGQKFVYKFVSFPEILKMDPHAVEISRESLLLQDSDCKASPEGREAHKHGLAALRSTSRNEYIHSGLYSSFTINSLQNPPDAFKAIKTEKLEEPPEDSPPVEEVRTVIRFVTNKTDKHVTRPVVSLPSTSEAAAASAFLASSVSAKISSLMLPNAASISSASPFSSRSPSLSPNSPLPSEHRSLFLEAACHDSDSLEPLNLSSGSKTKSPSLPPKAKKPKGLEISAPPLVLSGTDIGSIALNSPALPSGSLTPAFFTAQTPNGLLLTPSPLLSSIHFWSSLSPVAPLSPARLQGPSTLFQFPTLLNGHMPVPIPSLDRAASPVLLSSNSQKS
In short: as §1

ETV5 = ETV5 (Homo sapiens, UniProt P41161 1-510); conditions: protein: recombinant; tags: N-terminal GST; dsDNA, one strand shown
In short: as §1

HSF1 = HSF1 (Homo sapiens, UniProt Q00613 1-529); conditions: protein: recombinant; tags: N-terminal GST; chain copies: 3; dsDNA, one strand shown
In short: as §1

SPIC = target: T7, SPIC (Homo sapiens, UniProt Q8N5J4 1-248); conditions: protein: recombinant; tags: N-terminal GST; dsDNA, one strand shown
T7 sequence: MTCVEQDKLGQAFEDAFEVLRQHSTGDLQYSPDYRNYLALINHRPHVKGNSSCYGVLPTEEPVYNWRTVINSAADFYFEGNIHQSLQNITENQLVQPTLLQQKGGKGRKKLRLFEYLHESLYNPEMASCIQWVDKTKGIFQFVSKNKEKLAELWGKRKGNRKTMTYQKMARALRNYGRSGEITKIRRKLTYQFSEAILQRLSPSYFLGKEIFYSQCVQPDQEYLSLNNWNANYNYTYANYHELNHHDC
In short: as §1

ELF4 = ELF4 (Homo sapiens, UniProt Q99607 1-663); conditions: protein: recombinant; tags: N-terminal GST; dsDNA, one strand shown
In short: as §1

ELK4 = target: T8, ELK4 (Homo sapiens, UniProt P28324-2 1-405); conditions: protein: recombinant; tags: N-terminal GST; dsDNA, one strand shown
T8 sequence: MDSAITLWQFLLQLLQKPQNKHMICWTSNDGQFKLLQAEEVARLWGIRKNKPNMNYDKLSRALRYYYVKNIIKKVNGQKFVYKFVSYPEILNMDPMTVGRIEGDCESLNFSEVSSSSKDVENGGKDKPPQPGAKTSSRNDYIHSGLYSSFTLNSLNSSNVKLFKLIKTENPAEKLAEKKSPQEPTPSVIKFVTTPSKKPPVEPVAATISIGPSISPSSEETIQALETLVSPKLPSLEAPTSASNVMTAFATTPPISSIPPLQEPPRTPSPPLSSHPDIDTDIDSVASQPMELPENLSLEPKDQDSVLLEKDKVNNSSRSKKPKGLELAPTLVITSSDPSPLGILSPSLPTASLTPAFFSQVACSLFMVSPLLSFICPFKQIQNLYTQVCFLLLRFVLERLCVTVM
In short: as §1

ETV2 = target: T9, ETV2 (Homo sapiens, UniProt O00321 1-342); conditions: protein: recombinant; tags: N-terminal GST; dsDNA, one strand shown
T9 sequence: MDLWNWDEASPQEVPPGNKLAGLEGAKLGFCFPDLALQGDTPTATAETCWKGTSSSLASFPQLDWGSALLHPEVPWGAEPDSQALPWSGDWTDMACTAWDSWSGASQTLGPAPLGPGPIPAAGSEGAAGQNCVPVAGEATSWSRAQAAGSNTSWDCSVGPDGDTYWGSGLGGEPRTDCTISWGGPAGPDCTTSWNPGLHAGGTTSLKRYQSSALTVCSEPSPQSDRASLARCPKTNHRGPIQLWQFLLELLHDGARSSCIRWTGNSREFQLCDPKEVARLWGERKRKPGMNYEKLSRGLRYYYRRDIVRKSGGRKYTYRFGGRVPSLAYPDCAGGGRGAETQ
In short: as §1

ELF3 = target: T10, ELF3 (Homo sapiens, UniProt P78545 1-371); conditions: protein: recombinant; tags: N-terminal GST; dsDNA, one strand shown
T10 sequence: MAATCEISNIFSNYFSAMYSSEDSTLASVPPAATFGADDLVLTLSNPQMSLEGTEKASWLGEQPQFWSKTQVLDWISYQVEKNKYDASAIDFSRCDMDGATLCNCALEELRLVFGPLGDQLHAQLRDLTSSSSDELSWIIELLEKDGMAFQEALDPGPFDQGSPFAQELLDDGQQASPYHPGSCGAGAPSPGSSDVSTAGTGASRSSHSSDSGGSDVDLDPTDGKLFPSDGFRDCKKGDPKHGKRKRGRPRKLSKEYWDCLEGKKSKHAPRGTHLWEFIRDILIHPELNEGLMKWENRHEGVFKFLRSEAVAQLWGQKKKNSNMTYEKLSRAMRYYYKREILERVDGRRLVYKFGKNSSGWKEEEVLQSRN
In short: as §1

CRX = CRX (Homo sapiens, UniProt O43186 1-299); conditions: protein: recombinant; tags: N-terminal GST; dsDNA, one strand shown
In short: as §1

ETV1 = ETV1 (Homo sapiens, UniProt P50549 1-477); conditions: protein: recombinant; tags: N-terminal GST; dsDNA, one strand shown
In short: as §1

ETV1, sequence (P50549 whole entry): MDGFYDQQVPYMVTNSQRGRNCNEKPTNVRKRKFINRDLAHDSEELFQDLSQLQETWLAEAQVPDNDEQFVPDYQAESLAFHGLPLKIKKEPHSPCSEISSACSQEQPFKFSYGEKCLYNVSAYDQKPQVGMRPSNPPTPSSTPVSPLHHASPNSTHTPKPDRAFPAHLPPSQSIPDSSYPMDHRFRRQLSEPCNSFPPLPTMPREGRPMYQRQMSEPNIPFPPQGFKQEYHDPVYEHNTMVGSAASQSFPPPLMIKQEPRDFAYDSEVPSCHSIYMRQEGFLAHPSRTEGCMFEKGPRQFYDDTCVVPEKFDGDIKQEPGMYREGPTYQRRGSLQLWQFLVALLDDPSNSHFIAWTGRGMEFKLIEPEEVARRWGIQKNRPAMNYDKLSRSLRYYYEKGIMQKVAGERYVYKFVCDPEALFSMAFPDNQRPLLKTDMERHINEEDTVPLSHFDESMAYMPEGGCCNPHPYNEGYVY
ELF4, sequence (Q99607 whole entry): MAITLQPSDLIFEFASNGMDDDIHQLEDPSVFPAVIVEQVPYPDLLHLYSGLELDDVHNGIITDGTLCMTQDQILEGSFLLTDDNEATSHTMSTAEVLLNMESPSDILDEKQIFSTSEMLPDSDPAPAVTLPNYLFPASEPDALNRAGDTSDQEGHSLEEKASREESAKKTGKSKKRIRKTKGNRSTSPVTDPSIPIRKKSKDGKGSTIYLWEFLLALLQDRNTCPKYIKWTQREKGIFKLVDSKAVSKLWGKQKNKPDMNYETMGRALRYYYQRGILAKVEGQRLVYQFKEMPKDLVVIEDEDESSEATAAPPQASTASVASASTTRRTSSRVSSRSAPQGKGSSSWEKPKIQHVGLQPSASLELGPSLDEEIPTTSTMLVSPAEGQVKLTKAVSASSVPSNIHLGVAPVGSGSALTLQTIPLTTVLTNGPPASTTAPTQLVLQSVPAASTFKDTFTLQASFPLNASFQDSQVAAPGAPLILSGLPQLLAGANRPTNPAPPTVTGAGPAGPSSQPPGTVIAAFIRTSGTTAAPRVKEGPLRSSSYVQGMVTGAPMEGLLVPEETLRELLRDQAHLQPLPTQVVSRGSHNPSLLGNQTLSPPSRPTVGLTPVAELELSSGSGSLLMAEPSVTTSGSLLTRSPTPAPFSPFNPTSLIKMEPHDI
ETV5, sequence (P41161 whole entry): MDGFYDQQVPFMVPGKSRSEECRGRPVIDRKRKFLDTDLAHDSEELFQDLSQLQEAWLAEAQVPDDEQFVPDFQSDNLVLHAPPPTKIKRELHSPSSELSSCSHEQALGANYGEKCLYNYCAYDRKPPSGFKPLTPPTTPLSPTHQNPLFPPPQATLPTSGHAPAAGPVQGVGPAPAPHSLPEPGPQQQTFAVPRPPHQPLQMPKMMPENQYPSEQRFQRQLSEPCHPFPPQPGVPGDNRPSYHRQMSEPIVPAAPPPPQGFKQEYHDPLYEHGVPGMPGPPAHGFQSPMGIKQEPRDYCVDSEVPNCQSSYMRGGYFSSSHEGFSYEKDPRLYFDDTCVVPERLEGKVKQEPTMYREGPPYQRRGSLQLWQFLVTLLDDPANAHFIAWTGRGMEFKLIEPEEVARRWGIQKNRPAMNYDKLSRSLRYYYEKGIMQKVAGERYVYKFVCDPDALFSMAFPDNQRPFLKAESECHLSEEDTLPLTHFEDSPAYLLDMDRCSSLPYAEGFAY
HSF1, sequence (Q00613 whole entry): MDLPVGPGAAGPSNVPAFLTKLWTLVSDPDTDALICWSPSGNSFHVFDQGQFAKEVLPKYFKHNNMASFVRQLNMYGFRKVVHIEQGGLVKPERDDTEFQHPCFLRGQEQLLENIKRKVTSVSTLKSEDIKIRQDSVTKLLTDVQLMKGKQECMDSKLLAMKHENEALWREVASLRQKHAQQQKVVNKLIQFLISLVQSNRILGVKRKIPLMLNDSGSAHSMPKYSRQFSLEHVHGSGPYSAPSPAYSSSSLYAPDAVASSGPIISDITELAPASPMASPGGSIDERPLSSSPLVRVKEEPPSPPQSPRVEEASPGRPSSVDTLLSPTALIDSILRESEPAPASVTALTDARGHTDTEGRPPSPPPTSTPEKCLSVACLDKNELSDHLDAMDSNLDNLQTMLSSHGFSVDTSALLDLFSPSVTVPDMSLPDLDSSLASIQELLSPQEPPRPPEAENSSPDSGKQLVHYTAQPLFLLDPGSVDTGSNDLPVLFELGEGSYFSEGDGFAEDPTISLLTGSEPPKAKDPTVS
SPIB, sequence (Q01892 whole entry): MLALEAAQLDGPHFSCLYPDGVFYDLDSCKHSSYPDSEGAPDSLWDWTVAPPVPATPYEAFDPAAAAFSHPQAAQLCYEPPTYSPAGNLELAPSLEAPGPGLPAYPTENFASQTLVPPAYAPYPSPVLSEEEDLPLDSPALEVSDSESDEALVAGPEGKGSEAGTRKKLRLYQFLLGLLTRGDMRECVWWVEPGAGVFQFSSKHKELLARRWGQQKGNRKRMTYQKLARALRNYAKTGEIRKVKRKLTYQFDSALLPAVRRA
CRX, sequence (O43186 whole entry): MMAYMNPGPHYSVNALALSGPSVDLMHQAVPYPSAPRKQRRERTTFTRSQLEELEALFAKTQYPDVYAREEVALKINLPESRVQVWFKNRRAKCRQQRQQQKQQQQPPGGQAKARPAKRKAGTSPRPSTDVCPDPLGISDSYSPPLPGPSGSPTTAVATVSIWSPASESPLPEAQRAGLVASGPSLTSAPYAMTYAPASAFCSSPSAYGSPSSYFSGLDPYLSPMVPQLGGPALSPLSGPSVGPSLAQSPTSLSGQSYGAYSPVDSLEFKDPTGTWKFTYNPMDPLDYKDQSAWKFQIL

AGGTTT was tested, and the binding signal (FLI1) was 1.02 fold enrichment (6-mer frequency, TF over GST control), the binding signal (ELK1) was 1.04 fold enrichment (6-mer frequency, TF over GST control) and the binding signal (GABPA) was 1.08 fold enrichment (6-mer frequency, TF over GST control). The binding signal (ERG) was 1.06 fold enrichment (6-mer frequency, TF over GST control), the binding signal (EHF) was 1.07 fold enrichment (6-mer frequency, TF over GST control) and the binding signal (SPI1) was 1.06 fold enrichment (6-mer frequency, TF over GST control). For the same sequence, the binding signal (SPIB) was 1.04 fold enrichment (6-mer frequency, TF over GST control), the binding signal (ELK3) was 1.13 fold enrichment (6-mer frequency, TF over GST control) and the binding signal (ETV5) was 1.05 fold enrichment (6-mer frequency, TF over GST control). For the same sequence, the binding signal (HSF1) was 1.04 fold enrichment (6-mer frequency, TF over GST control), the binding signal (SPIC) was 1.03 fold enrichment (6-mer frequency, TF over GST control) and the binding signal (ELF4) was 1.07 fold enrichment (6-mer frequency, TF over GST control). The binding signal (ELK4) was 1.06 fold enrichment (6-mer frequency, TF over GST control), the binding signal (ETV2) was 1.05 fold enrichment (6-mer frequency, TF over GST control) and the binding signal (ELF3) was 1.07 fold enrichment (6-mer frequency, TF over GST control). For the same sequence, the binding signal (CRX) was 1.19 fold enrichment (6-mer frequency, TF over GST control) and the binding signal (ETV1) was 1.1 fold enrichment (6-mer frequency, TF over GST control).
